# Rows were chosen to be rich in hits. Some 1.8% of all compounds tested hit in one or more screens of this group.
# Bim-Mcl-1 – human Bim-Mcl-1 interaction inhibition; Q07820; Bead-based flow cytometry, Bim peptide-Mcl-1 binding; inhibition, % at 10 µM; 190,000 compounds, 0.1% hits; in the data active = inhibition above about 40%;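 note: 0% = no compound tracer wells and 100% = peptide blocker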
# Target sequence (Q07820 whole entry, looked up): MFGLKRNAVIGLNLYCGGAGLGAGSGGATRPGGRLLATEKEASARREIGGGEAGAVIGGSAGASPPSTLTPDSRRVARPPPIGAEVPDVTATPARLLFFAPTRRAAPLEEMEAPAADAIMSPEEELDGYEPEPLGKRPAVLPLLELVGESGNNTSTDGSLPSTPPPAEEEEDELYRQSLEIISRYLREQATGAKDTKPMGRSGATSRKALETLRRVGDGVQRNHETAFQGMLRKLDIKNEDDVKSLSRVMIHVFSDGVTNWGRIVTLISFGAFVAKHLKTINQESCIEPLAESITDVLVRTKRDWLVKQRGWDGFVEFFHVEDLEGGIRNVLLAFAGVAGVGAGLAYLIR
# TLR9-MyD88 block – TLR9-MyD88 interaction inhibition; AID 504734; inhibition, % at 4.98 µM; Q9NR96+Q99836; 340,000 compounds, 0.21% hits; CHO BLA complementation TLR9-MyD88, CCF4 FRET ratio;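 active = inhibition above the mean over all tested compounds plus 3 SD, cut at about 21% in these data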;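 note: 0% = DMSO only wells and 100% = clavulanate BLA inhibitor control wells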
# Mcl1 Bid PPI – Mcl-1/Bid interaction inhibition; Q07820; TR-FRET Mcl-1/Bid-Dy647 peptide binding, 1536-well; inhibition, % at 21.7 µM; 220,000 compounds, 0.97% hits; AID 1021;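 active = compounds that cut the binding signal by more than half at the single screening dose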;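 note: His-tagged Mcl-1 with europium anti-His antibody binding Bid BH3 peptide; 0% = Mcl-1 plus peptide wells and 100% = peptide-only wells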
# NOD2 RIPK2 PPI – blocks binding of human NOD2 to RIPK2; CHO BLA complementation NOD2-RIPK2, CCF4 ratio; 360,000 compounds, 0.38% hits; O43353; inhibition, % at 4.98 µM; in the data active = inhibition above about 21%;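 note: 0% = vehicle only and 100% = reference blocker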
# Mcl1-Noxa inh – Mcl-1/Noxa interaction inhibition. 220,000 compounds, 1.5% hits. inhibition, % at 21.7 µM. Q07820. TR-FRET Mcl-1/Noxa peptide binding, 2 h;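 active = compounds that cut the protein-peptide binding signal by more than 50% relative to plate controls in a single-dose test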;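 note: His-tagged Mcl-1 with rhodamine Noxa BH3 peptide and terbium anti-His antibody; 0% = Mcl-1 plus Noxa peptide wells and 100% = peptide-only wells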
# TLR4-MyD88 BLA – inhibitors of human TLR4-MyD88 binding | O00206+Q99836 | HeLa CL3-4 TLR4/MyD88 BLA complementation, FRET ratio | inhibition, % at 8.4 µM | 200,000 compounds, 0.18% hits; in the data active = inhibition above about 25%;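 note: 0% = vehicle and 100% = reference inhibitor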
# * marks the source's active call; other numbers are inactive results; . = no result shown.
SMILES,Bim-Mcl-1,TLR9-MyD88 block,Mcl1 Bid PPI,NOD2 RIPK2 PPI,Mcl1-Noxa inh,TLR4-MyD88 BLA
CCOC(=O)C(Cc1ccccc1)C(=O)c1ccco1 (stereo not drawn),.,5,.,1,.,.
O=[N+]([O-])c1ccccc1C(=Nc1ccccc1)c1c(O)cc(O)cc1O,.,6,.,9,.,.
CCOC(=O)c1sc(NC(=O)CSc2nnc(-c3ccco3)n2CC)c(C(=O)OCC)c1C,-3,-1,6,4,64*,13
Cc1cccc(NC(=O)CNC(=O)c2cccs2)n1,.,11,.,1,.,.
Cc1cc(C)cc(OCC(=O)Nc2ccc(N3CCCC3)cc2)c1,9,-6,5,3,67*,-9
CCCS(=O)(=O)NC(=O)C1(C)CCCN(C(=O)COCc2ccccc2)C1 (stereo not drawn),.,.,.,3,.,.
O=C(O)CCc1cc(I)c(Oc2ccc(O)c(I)c2)c(I)c1,.,.,27,.,69*,.
CC(C)(C)c1nc2ccccc2c2nnc(SCC(=O)Nc3nccs3)n12,1,1,-7,-12,18,-8
Cc1cccc(N2CCN(C(=O)COc3noc4nc(C)cc(C)c34)CC2C)c1 (stereo not drawn),.,3,.,-9,.,.
CCN(CC)C(=O)C1CCCN(Cc2cccc(F)c2)C1 (stereo not drawn),-3,-3,64*,-4,34,7
Cc1ccc(C)n1-c1sccc1C(=O)O,-4,2,93*,5,95*,-9
Cc1cc(C)c(S(=O)(=O)/N=C2/C=C(Sc3ncn[nH]3)C(=O)c3ccccc32)cc1C,1,13,72*,5,100*,-23
O=c1c2cc(Cl)ccc2nc(-c2ccccc2Cl)n1O,3,-1,88*,0,2,-6
O=C1c2sc3nc4ccccc4n3c2C(=O)N1c1ccccc1Cl,-12,5,-17,4,62*,-5
O=C(CCC(=O)N1CCSc2ccccc21)NC1CCCCC1,.,-6,.,-11,.,.
Cc1ccncc1CNC(=O)c1ccccc1,.,-7,.,-4,.,.
Cc1ccc(S(=O)(=O)CCNC(=O)Cc2ccccc2)cc1,-2,5,96*,6,-2,3
COc1ccccc1C(NC(C)=O)c1cc(Cl)c2cccnc2c1O (stereo not drawn),.,2,.,0,.,.
Fc1cc2nc(-c3ccncc3)[nH]c2cc1F,1,2,71*,18,-9,-5
CCCCn1c(N)c(N(CCOC)C(=O)c2ccc(-c3ccc(C(C)=O)cc3)o2)c(=O)[nH]c1=O,.,-3,.,-4,.,.
O=C(COCC(=O)NCc1ccccc1)NCc1ccccc1,49*,0,-19,-3,4,-2
CCc1ccc2[nH]c(=O)c(C(c3nnnn3CC3CCCO3)N3CCN4CCCC4C3)cc2c1 (stereo not drawn),1,-9,95*,-10,10,-7
O=C(c1ccccc1)N1CCN(C2CC3CCC2C3)CC1 (stereo not drawn),-3,0,57*,3,-14,2
CC(/C=C1\SC(=S)N(NC(=O)c2ccccc2C)C1=O)=C\c1ccccc1,-1,1,-46,4,18,2
O=C(CN1CCN(S(=O)(=O)c2ccccc2F)CC1)NCC1(N2CCOCC2)CCCCC1,.,-2,.,2,.,.
SMILES,Bim-Mcl-1,TLR9-MyD88 block,Mcl1 Bid PPI,NOD2 RIPK2 PPI,Mcl1-Noxa inh,TLR4-MyD88 BLA
CCOc1ccccc1NC(=O)/C=C/C(N)=O,-4,-7,17,-8,98*,-3
O=C(O)c1c2c(nc3ccccc13)/C(=C/c1ccc(OC(F)F)cc1)CCC2,.,4,.,-7,.,.
Cc1cc(OCC(=O)OCC(=O)Nc2ccc(Cl)cn2)ccc1Cl,.,0,.,-5,.,.
COc1ccc(NS(=O)(=O)c2ccc(N3CCCC3)c(NC(=S)Nc3cccc(S(=O)(=O)N(C)C)c3)c2)cc1,-8,.,-17,.,62*,3
Cc1cccc(-n2ncc3c2CCCC3NC(=O)CCN2Cc3ccccc3C2=O)c1C (stereo not drawn),.,-5,.,-10,.,.
COc1ccccc1CCc1nnc(CCC(=O)NCC2CCCO2)o1 (stereo not drawn),.,-2,.,-1,.,.
COc1ccc(/C=N/NC(=O)CCN2CCN(c3ccccc3)CC2)c(OC)c1OC,-3,-5,-18,-10,22,0
COC(=O)c1ccccc1NC(=S)N1CCN(c2ccc(OC)cc2)CC1,-2,2,3,4,27,-4
O=C(Nc1ccccc1SC(=O)c1ccccc1)c1ccccc1,.,-9,.,-8,.,.
COc1ccc(S(=O)(=O)NC(=O)C2(C)CCN2C(=O)Cc2ccccc2Cl)cc1 (stereo not drawn),.,.,.,1,.,.
COc1cc(O)sc1C=Nc1ccc(Cl)cc1,2,2,-15,0,16,-2
COc1ccc(C(=O)Nc2cccc(/C=C/c3nc4ccccc4c(=O)[nH]3)c2)cc1,.,-3,43,-2,57*,.
Cc1ccc2nsnc2c1NC(=O)c1ccc(-c2cc(Cl)ccc2Cl)o1,2,-10,31,5,51*,8
COCCN(CCOC)C(=O)c1c[nH]c2ccc(S(=O)(=O)N(C)c3ccc(F)cc3)cc2c1=O,-3,0,62*,-7,41,-15
O=C(/C=C\Nc1ccc(S(=O)(=O)Nc2ncccn2)cc1)c1cccc2ccccc12,.,2,96*,11,-26,.
COc1ccccc1CNC(=O)c1cnccn1,2,1,-53,-12,68*,1
COC(=O)c1cccc(C(=O)N2CCCC(CCC(=O)N(C)CCc3ccccn3)C2)c1 (stereo not drawn),.,2,.,-6,.,.
Cc1[nH]n2c(=O)c3c(nc2c1-c1ccc(F)cc1)CCCC3,4,.,81*,-6,4,-2
O=c1c2ccccc2sn1-c1cc(S(=O)(=O)N2CCOCC2)ccc1N1CCOCC1,-8,6,-27,1,75*,-11

# Screening results from PubChem BioAssay.
